The subject of assay [1] is Plasmodium falciparum Sir2 (PF13_0152, Sir2A). As to the kind of experiment: Plasmodium falciparum Sir2A binding compounds – biochemical, small-molecule microarray, 635 nm fluorescence, primary screen (AID 1098).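 Also: score merges spot fluorescence intensity with its signal-to-noise ratio.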 The note with it: fluorescence 635 nm, higher = more signal.
The nature of assay [2]: probe aDKK1 binding to arrayed compounds – biochemical, biotinylated probe, 635/667 nm fluorescence, primary screen (AID 1099).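 Also: score merges 667nm spot fluorescence with signal to noise across triplicate slides.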 The note with it: small-molecule microarray, higher = more signal.
The nature of assay [3]: probe aCHRDL2 binding to arrayed compounds – biochemical, biotinylated probe, 635/667 nm fluorescence, primary screen (AID 1100). The note with it: small-molecule microarray, higher = more signal.
Assay [4] in a line: change in splice reporter luminescence, either direction, cell-based, HEK293, spliceosome inhibition project, primary screen (AID 1101).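 Also: HEK293 cells carrying a splicing-competent luciferase reporter gene; test concentration not given here.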 The note with it: HEK293 splicing luciferase reporter, 24 h, higher = more signal, called active from +8 up or from −8 down.
Assay [5] addresses Fibroblast growth factor 10 (Homo sapiens) (UniProt O15520). As to the kind of experiment: compounds binding fibroblast growth factor 10 – biochemical, small-molecule microarray, 635 nm fluorescence, primary screen (AID 1102). The note with it: FGF10 binding, fluorescence 635 nm, higher = more signal.
The test system of assay [6] is glycogen synthase kinase-3 (GSK3A per assay name; protocol says GSK3B). As to the kind of experiment: compounds binding glycogen synthase kinase-3 – biochemical, small-molecule microarray, 635 nm fluorescence, GSK3A, primary screen (AID 1103). Also: the record names both GSK3A and GSK3B. The note with it: fluorescence 635 nm, higher = more signal.
Assay [7] addresses Epidermal growth factor receptor (Homo sapiens) (UniProt P00533). The assay can be described thus: compounds binding epidermal growth factor receptor – biochemical, small-molecule microarray, 635 nm fluorescence, primary screen (AID 1104).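 Also: score merges 667 nm emission intensity with spot signal to noise over triplicate slides.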 The note with it: EGFR binding, higher = more signal.
Assay [8] concerns the target Follistatin-related protein 3 (Homo sapiens) (UniProt O95633). As to the kind of experiment: compounds binding follistatin-related protein 3 – biochemical, small-molecule microarray, 635 nm fluorescence, primary screen (AID 1105).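 Also: score merges emission near 667 nm and signal to noise per printed spot across three slides.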 The note with it: FSTL3 binding, higher = more signal.
The target of assay [9] is Dickkopf-related protein 1 (Homo sapiens) (UniProt O94907). As to the kind of experiment: small molecules binding DKK1 protein – biochemical, small-molecule microarray, 635 nm fluorescence scan, primary screen (AID 1106).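 Also: score merges emission near 667 nm with signal to noise over three replicate slides.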 The note with it: higher = more signal.
The subject of assay [10] is Inhibin beta A chain (activin A). The assay can be described thus: small molecules binding activin A – biochemical, small-molecule microarray, 635 nm fluorescence scan, primary screen (AID 1107).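 Also: mouse activin A protein probed at 4.33 µg/mL on printed slides; score merges bound-protein fluorescence near 667 nm with spot signal-to-noise.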 The note with it: INHBA, higher = more signal.
For assay [11], the system named is Human papillomavirus type 1a protein E7 (residues 44-93). As to the kind of experiment: small molecules binding HPV E7 44-93 – biochemical, small-molecule microarray, residues 44-93, 635 nm fluorescence, primary screen (AID 1108).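 Also: E7 fragment applied at 1 µg/mL in TBST for 1 h at 4 C; score combines spot fluorescence with its signal to noise ratio.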 The note with it: fluorescence 635 nm, higher = more signal.
Assay [12] in a line: hepatitis C replication reporter changes, two-sided – Huh7 cells, luciferase reporter, HCV replication inhibitor project, primary screen (AID 1109).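 Also: huh7 hepatoma cells harbouring a luciferase neomycin HCV replicon reporter; luciferase luminescence as measure of HCV replicon replication; test concentration not given here.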 The note with it: Huh7 HCV replicon luciferase reporter, 48 h; higher = more signal.
Assay [13] addresses Left-right determination factor 2 (Homo sapiens) (UniProt O00292). As to the kind of experiment: small molecules binding LEFTY2 protein – biochemical, small-molecule microarray, 635 nm fluorescence scan, primary screen (AID 1110). The note with it: higher = more signal.
Assay [14] has as its target Calmodulin-1 (Homo sapiens) (UniProt P0DP23). The assay can be described thus: small molecules binding calmodulin-1 with EGTA – biochemical, small-molecule microarray, Cy5-labelled CALM1, profiling panel (AID 1111).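 Also: labelled calmodulin applied in Tris saline Tween buffer holding calcium plus EGTA and DTT.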 The note with it: Cy5-CALM1 binding fluorescence, higher = more signal.
Assay [15] has the same target. As to the kind of experiment: small molecules binding Ca-loaded calmodulin-1 – biochemical, small-molecule microarray, Cy5-labelled CALM1, plus calcium, artefact control for SMM control-protein annotation, profiling panel (AID 1112).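 Also: score merges spot fluorescence with signal to noise from triplicate slides.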 The note with it: Cy5-CALM1 binding fluorescence, higher = more signal.
Assay [16] in a line: probe aWnt5a binding to arrayed compounds – biochemical, biotinylated probe, 635/667 nm fluorescence, primary screen (AID 1113).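 Also: score merges 667 nm fluorescence intensity with signal-to-noise per printed feature.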 The note with it: small-molecule microarray, higher = more signal.
Assay [17] in a line: probe aShh binding to arrayed compounds – biochemical, biotinylated probe, 635/667 nm fluorescence, primary screen (AID 1114).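 Also: probe is biotin-labelled aShh protein from a stem cell growth factor screen; measures binding of labelled protein to compounds printed on the slide; score merges feature fluorescence at 667 nm with signal-to-noise.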 The note with it: small-molecule microarray, higher = more signal.
Assay [18] in a line: probe aNog binding to arrayed compounds – biochemical, biotinylated probe, 635/667 nm fluorescence, primary screen (AID 1115).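 Also: probe is biotinylated aNog protein used at 0.15 µg/mL for 1 h at 4 C; z-score combines 667 nm fluorescence of each spot with its signal to noise.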 The note with it: small-molecule microarray, higher = more signal.
For assay [19], the target named is Torsin-1A-interacting protein 1 (Homo sapiens) (UniProt Q5JTV8). The assay can be described thus: compound microarray binding of lysate hLAP1 – cell lysate, small-molecule microarray, COS7 lysate, 635/667 nm fluorescence, primary screen (AID 1116). The note with it: 635 nm fluorescence, higher = more signal.
Assay [20] has as its target Alpha-bungarotoxin (Bungarus multicinctus) (UniProt P60615). The assay can be described thus: compounds binding labelled alpha-BTX control protein – biochemical, small-molecule microarray, Alexa647 label, 635/667 nm fluorescence, artefact control for SMM control protein annotation, profiling panel (AID 1117). The note with it: alpha-BTX-A647 binding fluorescence, higher = more signal.

Calls of active or inactive are those of the source.

Epidermal growth factor receptor (Homo sapiens), sequence (P00533 whole entry, looked up): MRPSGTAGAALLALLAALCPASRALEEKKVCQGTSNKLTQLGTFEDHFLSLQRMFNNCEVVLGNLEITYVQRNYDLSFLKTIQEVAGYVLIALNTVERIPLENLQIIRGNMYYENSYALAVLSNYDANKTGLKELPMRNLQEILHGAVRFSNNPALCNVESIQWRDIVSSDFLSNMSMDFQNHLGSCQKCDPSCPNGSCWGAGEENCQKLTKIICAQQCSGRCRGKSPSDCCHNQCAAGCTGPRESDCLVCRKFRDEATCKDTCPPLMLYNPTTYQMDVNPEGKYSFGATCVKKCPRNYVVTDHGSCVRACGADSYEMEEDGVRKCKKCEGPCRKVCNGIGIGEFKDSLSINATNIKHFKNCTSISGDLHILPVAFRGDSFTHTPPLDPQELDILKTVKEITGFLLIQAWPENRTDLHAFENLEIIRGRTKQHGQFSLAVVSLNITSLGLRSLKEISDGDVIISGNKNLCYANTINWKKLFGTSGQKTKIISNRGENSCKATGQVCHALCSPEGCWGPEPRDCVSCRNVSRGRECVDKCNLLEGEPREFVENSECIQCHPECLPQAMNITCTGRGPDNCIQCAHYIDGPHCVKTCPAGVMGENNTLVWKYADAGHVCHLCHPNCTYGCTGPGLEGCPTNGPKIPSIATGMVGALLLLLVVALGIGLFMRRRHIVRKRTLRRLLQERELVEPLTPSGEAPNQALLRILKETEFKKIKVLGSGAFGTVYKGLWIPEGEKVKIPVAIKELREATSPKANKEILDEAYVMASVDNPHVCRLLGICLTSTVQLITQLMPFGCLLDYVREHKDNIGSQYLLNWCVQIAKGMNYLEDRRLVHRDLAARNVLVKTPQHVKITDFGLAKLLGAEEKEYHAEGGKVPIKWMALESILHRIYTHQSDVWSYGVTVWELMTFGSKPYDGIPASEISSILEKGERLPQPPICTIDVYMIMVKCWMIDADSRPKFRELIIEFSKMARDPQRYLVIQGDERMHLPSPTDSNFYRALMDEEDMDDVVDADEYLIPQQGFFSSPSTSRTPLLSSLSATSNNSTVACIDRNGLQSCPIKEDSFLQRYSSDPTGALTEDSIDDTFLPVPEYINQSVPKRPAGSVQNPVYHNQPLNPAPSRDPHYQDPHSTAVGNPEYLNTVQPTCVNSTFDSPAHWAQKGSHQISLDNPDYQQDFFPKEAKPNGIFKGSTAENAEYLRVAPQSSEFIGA
Follistatin-related protein 3 (Homo sapiens), sequence (O95633 whole entry, looked up): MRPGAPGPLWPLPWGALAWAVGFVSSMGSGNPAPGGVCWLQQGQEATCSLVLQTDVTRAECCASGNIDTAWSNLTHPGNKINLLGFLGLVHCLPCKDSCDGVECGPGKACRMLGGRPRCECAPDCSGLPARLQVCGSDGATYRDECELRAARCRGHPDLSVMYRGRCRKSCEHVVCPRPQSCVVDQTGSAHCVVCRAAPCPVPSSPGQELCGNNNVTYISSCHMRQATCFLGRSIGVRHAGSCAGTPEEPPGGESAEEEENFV
Torsin-1A-interacting protein 1 (Homo sapiens), sequence (Q5JTV8 whole entry, looked up): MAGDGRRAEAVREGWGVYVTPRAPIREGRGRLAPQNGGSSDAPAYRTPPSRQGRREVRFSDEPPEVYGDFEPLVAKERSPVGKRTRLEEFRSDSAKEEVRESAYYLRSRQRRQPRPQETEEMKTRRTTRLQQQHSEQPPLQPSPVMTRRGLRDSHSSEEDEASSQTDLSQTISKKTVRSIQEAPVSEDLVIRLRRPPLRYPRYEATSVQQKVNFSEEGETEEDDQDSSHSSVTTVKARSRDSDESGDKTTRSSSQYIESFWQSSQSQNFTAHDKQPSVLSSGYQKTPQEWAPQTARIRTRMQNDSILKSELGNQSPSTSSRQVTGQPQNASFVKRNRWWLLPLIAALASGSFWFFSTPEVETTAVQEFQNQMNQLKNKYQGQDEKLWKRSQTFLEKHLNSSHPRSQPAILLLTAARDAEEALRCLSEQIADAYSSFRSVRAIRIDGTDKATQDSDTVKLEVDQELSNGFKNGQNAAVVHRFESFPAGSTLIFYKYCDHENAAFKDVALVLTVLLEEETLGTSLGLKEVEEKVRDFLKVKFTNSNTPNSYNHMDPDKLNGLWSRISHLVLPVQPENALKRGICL
Dickkopf-related protein 1 (Homo sapiens), sequence (O94907 whole entry, looked up): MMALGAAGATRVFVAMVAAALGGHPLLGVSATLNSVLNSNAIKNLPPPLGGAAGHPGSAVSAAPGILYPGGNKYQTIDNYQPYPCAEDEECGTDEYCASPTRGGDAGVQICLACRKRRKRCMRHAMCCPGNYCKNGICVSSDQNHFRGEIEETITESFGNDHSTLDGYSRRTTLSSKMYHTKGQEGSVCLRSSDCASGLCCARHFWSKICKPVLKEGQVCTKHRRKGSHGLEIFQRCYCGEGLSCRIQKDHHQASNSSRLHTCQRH
Fibroblast growth factor 10 (Homo sapiens), sequence (O15520 whole entry, looked up): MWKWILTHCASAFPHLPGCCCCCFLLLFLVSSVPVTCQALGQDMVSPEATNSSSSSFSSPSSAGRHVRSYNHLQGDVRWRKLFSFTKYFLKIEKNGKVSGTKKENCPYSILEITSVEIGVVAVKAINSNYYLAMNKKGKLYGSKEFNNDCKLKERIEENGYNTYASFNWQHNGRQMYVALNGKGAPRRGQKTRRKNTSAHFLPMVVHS
Left-right determination factor 2 (Homo sapiens), sequence (O00292 whole entry, looked up): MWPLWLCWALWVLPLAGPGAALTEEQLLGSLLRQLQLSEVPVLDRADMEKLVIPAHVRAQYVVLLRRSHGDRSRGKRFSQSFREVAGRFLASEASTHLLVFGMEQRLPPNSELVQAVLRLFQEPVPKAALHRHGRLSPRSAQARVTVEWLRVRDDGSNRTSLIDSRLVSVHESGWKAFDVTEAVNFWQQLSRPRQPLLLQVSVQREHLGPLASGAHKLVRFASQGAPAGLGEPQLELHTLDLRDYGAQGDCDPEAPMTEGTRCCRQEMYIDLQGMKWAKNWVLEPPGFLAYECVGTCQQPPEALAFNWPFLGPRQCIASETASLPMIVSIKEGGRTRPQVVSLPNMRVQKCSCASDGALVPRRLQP
Alpha-bungarotoxin (Bungarus multicinctus), sequence (P60615 whole entry, looked up): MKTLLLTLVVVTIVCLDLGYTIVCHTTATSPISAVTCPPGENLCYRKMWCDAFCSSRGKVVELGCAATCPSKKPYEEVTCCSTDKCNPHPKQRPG

Take `NC(=O)NCC#Cc1ccc2c(c1)[C@]1(C(=O)N2)[C@H](c2ccc(O)cc2)N2[C@H](c3ccccc3)[C@H](c3ccccc3)OC(=O)[C@H]2[C@@H]1C(=O)N1CCN(c2ncccn2)CC1`: the composite z-score was 0.681 in assay [1]; 0.337 in assay [2]; 0.372 in assay [3]; 0.602 in assay [5]; -0.398 in [6]; -0.232 in [7]. Further, the composite z-score is -0.483 in [8]; -0.122 in [9]; 0.862 in assay [10]; 0.237 in [11]; 0.158 in assay [13]; 0.301 in assay [14]. In addition, the composite z-score in assay [15] is 0.476; in [16], -0.13; in [17], -0.349; in assay [18], 0.789; in assay [19] it was 0.811; in [20], 0.772. Also, the values for the z-score in [4] and in assay [12] were -0.0492 (inactive) and -0.762, respectively.

As to `CO[C@H]1O[C@H](CO)[C@@H](OC(=O)Nc2ccccc2-c2ccccc2)[C@H](OC(=O)Nc2ccccc2-c2ccccc2)[C@H]1OC(=O)Nc1ccccc1-c1ccccc1`, the composite z-score in assay [1] was determined as 1.54; in assay [2], 0.677; in assay [3], 0.607; in assay [5] it was 1.4; in [6], 1.35; in assay [7], 0.197. Besides, the composite z-score came to 1.36 in assay [8]; 0.289 in [9]; 0.628 in assay [10]; 1.05 in assay [11]; 0.591 in [13]; 1.08 in [14]. The composite z-score in assay [15] is -0.588; in assay [16], 0.0321; in [17], 0.431; in [18], 0.225; in [19], 1.41; in [20] it was 1.73. Besides, the z-score is -0.316 (inactive) in [4] and -2.43 in assay [12].

As to `O=C1O[C@@H](c2ccccc2)[C@@H](c2ccccc2)N2[C@@H](c3ccccc3OCCO)[C@]3(C(=O)Nc4ccc(C#CC5(O)CCCCCC5)cc43)[C@@H](C(=O)NC[C@H](O)c3ccccc3)[C@H]12`, the composite z-score in [1] was determined as 1.06; in assay [2] it was 1.64; in assay [3] it was 0.204; in assay [5] it was 1.3; in assay [6] it was 0.868; in assay [7], 0.265. Moreover, the composite z-score is 1.08 in assay [8]; 0.283 in [9]; 1 in assay [10]; 1.41 in assay [11]; -0.24 in assay [13]; 0.819 in [14]. In addition, the composite z-score in [15] turned out to be 0.923; in assay [16], 0.0912; in [17], 0.681; in [18], 1.86; in assay [19], 0.0197; in assay [20], 0.728. The z-score in [4] is -0.525 (inactive); in assay [12] it was -3.23.

As to `CO[C@H]1O[C@H](CO)[C@@H](OC(=O)Nc2cccc(F)c2)[C@H](OC(=O)Nc2ccccc2-c2ccccc2)[C@@H]1OC(=O)Nc1ccccc1-c1ccccc1`, the composite z-score in assay [1] was 1.13; in [2], 0.568; in assay [3], 0.74; in assay [5], 1.17; in assay [6], 0.673; in assay [7] it was 0.407. In addition, the composite z-score in [8] was found to be 1.11; in [9] it was 0.198; in assay [10] it was 0.434; in assay [11] it was 1.16; in [13], 0.343; in assay [14] it was 1.95. Also, the composite z-score was 0.283 in [15]; 0.0825 in [16]; 0.0684 in [17]; -0.268 in assay [18]; 1.47 in assay [19]; 1.96 in assay [20]. Moreover, the z-score in [4] is 1.54 (inactive); in assay [12], -3.61.

With `CN(C)CCCC[C@@H]1NC(=O)[C@@H]2C[C@H](C(=O)NCc3ccc(F)cc3)[C@H](c3cccc(OCCO)c3)N2C1=O`, the composite z-score in assay [1] was found to be 1.17; in [2], 0.0666; in assay [3] it was 0.0708; in assay [5], 1.36; in assay [6], 0.833; in assay [7] it was 0.267. The composite z-score in assay [8] was 1.17; in assay [9], 0.314; in assay [10], -0.218; in assay [11], 1.17; in [13], 0.748; in [14] it was 0.337. Also, the composite z-score in assay [15] is 0.136; in assay [16], -0.1; in assay [17], 0.207; in assay [18] it was -0.399; in assay [19], 1.07; in assay [20] it was 0.356. In addition, the results for the z-score in [4] and in assay [12] were -0.815 (inactive) and 0.679, respectively.

Source of the values: PubChem BioAssay.
